The supplement of paper PMC7366291
Counter-ions that a name gives are not always drawn. ± gives the standard deviation of the averaged measurements.

Tested on: Danio rerio Tg(wt1b:EGFP) embryo, pronephros
Assay: glomerular width (mean of left and right), fold change vs DMSO control; higher = wider glomerulus
Conditions: 25 µM; exposure: 24-48 hpf
How it was run: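 Each feature value is a fold change relative to the mean of same-day DMSO-treated embryos. Embryos of the Tg(wt1b:EGFP) zebrafish line, dechorionated, received 25 μM compound in 0.5% DMSO from 24 to 48 hpf at 28.5°C, in HEPES-buffered E3 with 0.003% PTU. Distances and angles were computed by a Fiji macro from 16 manually set reference points on maximum projections of dorsal pronephros images, and values beyond 2 SD of the feature mean were removed.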

Compound	glomerular width
CC(C)[N+](C)(CCC(C(N)=O)(c1ccccc1)c1ccccc1)C(C)C [Isopropamide iodide]	1.0283 ± 0.001
C[C@@H]1C[C@@H]([C@H](O)CC2CC(=O)NC(=O)C2)C(=O)[C@@H](C)C1 [Cycloheximide]	0.604 ± 0.14
CCC1=C[C@H]2CN3CCc4c([nH]c5ccccc45)[C@](C(=O)OC)(C2)[C@H]13 [Catharanthine]	1.07 ± 0.1
C[C@]12CC[C@@H](O)C[C@H]1CC[C@@H]1[C@@H]2CC[C@]2(C)C(=O)CC[C@@H]12 [3-alpha-Hydroxy-5-beta-androstan-17-one]	0.982 ± 0.066
CN1C[C@H](CNC(=O)OCc2ccccc2)C[C@@H]2c3cccc4c3c(cn4C)C[C@H]21 [Metergoline]	0.9966 ± 0.0098
COc1ccc(CN2CCNCC2)c(OC)c1OC [Trimetazidine dihydrochloride]	0.96 ± 0.014
O[C@@H]1CCCC[C@H]1N1CCC(c2ccccc2)CC1 [L(-)-vesamicol hydrochloride]	0.955 ± 0.032

Tested on: Danio rerio Tg(wt1b:EGFP) embryo, pronephros
Assay: fraction of imaged embryos annotated as normal kidney; higher = less nephrotoxic; extreme values may be limits of the assay
Conditions: 25 µM; exposure: 24-48 hpf
How it was run: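 Embryos of the Tg(wt1b:EGFP) zebrafish line were dechorionated and held in 12-well plates with 25 μM compound in 0.5% DMSO and 5 mM HEPES-buffered E3 containing 0.003% PTU, from 24 to 48 hpf at 28.5°C. Larvae were then anaesthetised with tricaine, set dorsal side up in agarose-filled 96-well plates, and their pronephroi imaged by widefield fluorescence at 470 nm over 10 z-slices. Each value is the fraction of embryos per treatment placed in the normal-kidney category after manual annotation of maximum projections.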

Compound	fraction of imaged embryos annotated as normal kidney
CCC1(CC)C(=O)C=CNC1=O [Pyrithyldione]	0.727
CCN(CC)C(C)C(=O)c1ccccc1 (configuration not stated) [Amfepramone hydrochloride]	0.917
CN(C)C(=O)Oc1cccc([N+](C)(C)C)c1 [Neostigmine bromide]	0.667
CCC(=O)O[C@@](Cc1ccccc1)(c1ccccc1)[C@@H](C)CN(C)C [Levopropoxyphene napsylate]	0.909
COc1ccc2c(c1)[C@]13CCCC[C@@H]1[C@H](C2)N(C)CC3 [Dextromethorphan hydrobromide monohydrate]	0.833
CCN[C@@H](C)Cc1cccc(C(F)(F)F)c1 [Dexfenfluramine hydrochloride]	0.917
CC[C@@H](CO)NC(=O)[C@@H]1C=C2c3cccc4[nH]cc(c34)C[C@H]2N(C)C1 [Methylergometrine maleate]	0.909
CCC(COC(=O)c1cc(OC)c(OC)c(OC)c1)(c1ccccc1)N(C)C (configuration not stated) [Trimebutine]	0.917
O=C(CCCN1CCC2(CC1)C(=O)NCN2c1ccccc1)c1ccc(F)cc1 [Spiperone]	0.833
CCC1(C)CC(=O)NC(=O)C1 [Bemegride]	0.75
CN1C(=O)CCS(=O)(=O)C1c1ccc(Cl)cc1 (configuration not stated) [Chlormezanone]	0.545
CC(C)N(CCC(C(N)=O)(c1ccccc1)c1ccccn1)C(C)C (configuration not stated) [Disopyramide]	0.667
C[C@]12CCC(=O)C(O)=C1CC[C@@H]1[C@@H]2CC[C@]2(C)C(=O)CC[C@@H]12 [Formestane]	0.917
NC(=O)C[S+]([O-])C(c1ccccc1)c1ccccc1 (configuration not stated) [Modafinil]	0.5
NC(=O)OCCCc1ccccc1 [Phenprobamate]	0.75
CC(Cc1ccc(O)cc1)NCC(O)c1cc(O)cc(O)c1 (configuration not stated) [Fenoterol hydrobromide]	1
C#CCN(C)[C@H](C)Cc1ccccc1 [Selegiline hydrochloride]	0.75
C[C@]12CCC(=O)C=C1C=C[C@@H]1[C@@H]2CC[C@@]2(C)[C@H]1CC[C@@]2(O)CCC(=O)O [Canrenoic acid potassium salt]	0.455

Compound	fraction of imaged embryos annotated as normal kidney
CC(=O)[C@H]1CC[C@H]2[C@@H]3CC[C@H]4C[C@H](O)CC[C@]4(C)[C@H]3C(=O)C[C@]12C [Alfaxalone]	0.583
O=C(CCCN1CCC(n2c(=O)[nH]c3ccccc32)CC1)c1ccc(F)cc1 [Benperidol]	0.917
C#C[C@]1(O)CC[C@H]2[C@@H]3CCC4=CC(=O)CCC4=C3C=C[C@@]21CC [Gestrinone]	0.417
CC(Cc1ccccc1)NCCC(c1ccccc1)c1ccccc1 (configuration not stated) [Prenylamine lactate]	0.727
C[N+]1(C)[C@@H]2CC[C@H]1C[C@@H](OC(=O)C(CO)c1ccccc1)C2 (some centres not stated) [Methylatropine nitrate]	0.917
O=P1(NCCCl)OCCCN1CCCl (configuration not stated) [Ifosfamide]	0.833
C[C@@H]1CN([C@H]2CC[C@](C#N)(c3ccc(F)cc3)CC2)CC[C@]1(C(=O)O)c1ccccc1 [Levocabastine hydrochloride]	0.917
CC(C)c1c(CN(C)C(C)Cc2ccccc2)n(C)n(-c2ccccc2)c1=O (configuration not stated) [Famprofazone]	0.917
NCCc1c[nH]c2ccc(O)cc12 [Serotonin hydrochloride]	0.667
CN[C@@H]1[C@@H](O)[C@@H](O[C@@H]2[C@@H](O)[C@H](O[C@H]3O[C@H](CN)CC[C@H]3N)[C@@H](N)C[C@H]2N)OC[C@]1(C)O.CN[C@@H]1[C@@H](O)[C@@H](O[C@@H]2[C@@H](O)[C@H](O[C@H]3O[C@H]([C@@H](C)N)CC[C@H]3N)[C@@H](N)C[C@H]2N)OC[C@]1(C)O.CN[C@@H]1[C@@H](O)[C@@H](O[C@@H]2[C@@H](O)[C@H](O[C@H]3O[C@H]([C@@H](C)NC)CC[C@H]3N)[C@@H](N)C[C@H]2N)OC[C@]1(C)O [Gentamicine sulfate]	0.667
CC(C)[N+](C)(CCC(C(N)=O)(c1ccccc1)c1ccccc1)C(C)C [Isopropamide iodide]	0.818
C[C@@H]1C[C@@H]([C@H](O)CC2CC(=O)NC(=O)C2)C(=O)[C@@H](C)C1 [Cycloheximide]	0.2
CCC1=C[C@H]2CN3CCc4c([nH]c5ccccc45)[C@](C(=O)OC)(C2)[C@H]13 [Catharanthine]	0.833
C[C@]12CC[C@@H](O)C[C@H]1CC[C@@H]1[C@@H]2CC[C@]2(C)C(=O)CC[C@@H]12 [3-alpha-Hydroxy-5-beta-androstan-17-one]	0.75
CN1C[C@H](CNC(=O)OCc2ccccc2)C[C@@H]2c3cccc4c3c(cn4C)C[C@H]21 [Metergoline]	1
COc1ccc(CN2CCNCC2)c(OC)c1OC [Trimetazidine dihydrochloride]	0.917
O[C@@H]1CCCC[C@H]1N1CCC(c2ccccc2)CC1 [L(-)-vesamicol hydrochloride]	0.917
